# According to PubChem BioAssay (EPA / NIEHS):
# “And” between values parts separate entries of the source, which are not always exact repeats. Identical values can stand only once. Results filed as inconclusive are left out. The source made the active and inactive calls. The calls were made as follows: active = hit-call score of the fitted dose curve at least 0.9, where 1 is the maximum; inconclusive = response in the unintended direction; inactive = score below 0.9.
# Target: rat CYP2D2, Cyp2d26 (gene 25053) (UniProt P10634)
# Sequence (P10634 whole entry, looked up): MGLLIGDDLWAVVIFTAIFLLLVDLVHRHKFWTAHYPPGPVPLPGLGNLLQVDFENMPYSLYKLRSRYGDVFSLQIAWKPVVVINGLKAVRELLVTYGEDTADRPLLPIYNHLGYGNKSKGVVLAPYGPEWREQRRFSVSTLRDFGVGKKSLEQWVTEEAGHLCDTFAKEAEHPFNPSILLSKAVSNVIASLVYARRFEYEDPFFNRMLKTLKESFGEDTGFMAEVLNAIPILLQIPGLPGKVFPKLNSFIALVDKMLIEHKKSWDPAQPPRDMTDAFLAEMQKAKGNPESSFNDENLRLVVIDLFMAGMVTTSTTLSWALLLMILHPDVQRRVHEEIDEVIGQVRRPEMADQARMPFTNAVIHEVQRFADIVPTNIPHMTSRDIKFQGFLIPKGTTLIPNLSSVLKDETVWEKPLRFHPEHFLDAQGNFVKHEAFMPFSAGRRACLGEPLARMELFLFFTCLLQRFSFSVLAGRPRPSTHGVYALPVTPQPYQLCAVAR
# Experiment: NVS_ADME_rCYP2D2: NovaScreen (NVS) CYP450-related Enzyme Activity (ADME) Assay for rat CYP2D2 (AID 2283124)
# Experimental: NVS_ADME_rCYP2D2 is a biochemical, single-readout assay that uses extracted gene-proteins in a cell-free assay. Measurements were taken 0.75 hour after chemical dosing in a 96-well plate.NVS_ADME_rCYP2D2 is one of one assay component(s) measured or calculated from the NVS_ADME_rCYP2D2 assay. It is designed to make measurements of enzyme activity, a form of enzyme reporter, as detected with fluorescence intensity signals by Fluorescence technology.Data from the assay component NVS_ADME_rCYP2D2 was analyzed into 1 assay endpoint. This assay endpoint, NVS_ADME_rCYP2D2, was analyzed in the positive analysis fitting direction relative to Acetonitrile as the negative control and baseline of activity. Using a type of enzyme reporter, loss-of-signal activity can be used to understand changes in the enzymatic activity as they relate to the gene Cyp2d2. Furthermore, this assay endpoint can be referred to as a primary readout, because this assay has produced multiple assay endpoints where this one serves a enzymatic activity function. To generalize the intended target to other relatable targets, this assay endpoint is annotated to the cyp intended target family, where the subfamily is xenobiotic metabolism.
# Binding assays used specific radioligands (tritiated, iodinated) with non-radioactive competitive displacement ligands in agonist or antagonist protocols (as indicated) and various reference compounds and inhibitors to titrate specific binding to receptors and transporters. Most enzyme assays (CYPs, kinases, phosphatases, proteases, HDACs) used recombinant protein and specific substrates (fluorescence mostly, some colorimetric and radioactive) and inhibitors, followed by a biochemical separation of substrate and product. All assays for the biochemical HTS were initially run in duplicate at a single concentration (10 uM for CYP450 assays and 25 uM for all others). Assay-chemical combinations meeting a pre-defined threshold (e.g., 30% inhibition and other criteria defined below) were then run in singleton concentration-response format with maximum concentration of 20 uM for CYPs and 50 uM for all others. Each assay was run with positive and negative controls, and concurrent controls on every plate. The follow-up (secondary) screen tested active chemical-pairs in concentration series, as well as a few additional assays not tested in the primary screen, some selected negative inactives, and several cases re-run in the concentration series for confirmatory purposes.
Compound,outcome,AC50
CCOP(=S)(OCC)Oc1ccc2c(C)c(Cl)c(=O)oc2c1,inactive,
C[Si](Cn1cncn1)(c1ccc(F)cc1)c1ccc(F)cc1,,1.87 µM (active)
CCOC(=O)CC(SP(=O)(OC)OC)C(=O)OCC (stereo not drawn),inactive,
CCCCOC(=O)[C@@H](C)Oc1ccc(Oc2ccc(C#N)cc2F)cc1,,12.1 µM (active)
CNc1cnn(-c2cccc(C(F)(F)F)c2)c(=O)c1Cl,inactive,
CCOP(=O)(NC(C)C)Oc1ccc(SC)c(C)c1 (stereo not drawn),,5.06 µM (active)
FC(F)C(F)(F)OCC(Cn1cncn1)c1ccc(Cl)cc1Cl (stereo not drawn),,5.52 µM (active)
CC(C1CC1)C(O)(Cn1cncn1)c1ccc(Cl)cc1 (stereo not drawn),,3.14 µM (active) and 4.54 µM (active)
CC[C@H](C)[C@H]1O[C@]2(C=C[C@@H]1C)C[C@@H]1C[C@@H](C/C=C(\C)[C@@H](O[C@H]3C[C@H](OC)[C@@H](O[C@H]4C[C@H](OC)[C@@H](NC)[C@H](C)O4)[C@H](C)O3)[C@@H](C)/C=C/C=C3\CO[C@@H]4[C@H](O)C(C)=C[C@@H](C(=O)O1)[C@]34O)O2,,3.96 µM (active)
CCOP(=S)(OCC)Oc1ccc([N+](=O)[O-])cc1,inactive,
CCCOCC(=Nc1ccc(Cl)cc1C(F)(F)F)n1ccnc1,,3.2 µM (active)
CCCSP(=O)(OCC)Oc1ccc(Br)cc1Cl (stereo not drawn),,8.58 µM (active)
CC(C)=CC1C(C(=O)OCN2C(=O)C3=C(CCCC3)C2=O)C1(C)C (stereo not drawn),,10 µM (active)
